Screening data (PubChem)
Sampled rows, rich in hits. Any-hit rate of the full collection: about 5.8%.
Gal4-VP16 FLuc – inhibits Gal4-VP16 luciferase reporter, ROR gamma counter-screen; Drosophila S2 Gal4-VP16 UAS-luciferase, luminescence, 20 h; Potency, µM (series often up to 53.6 µM), without a hit: at the highest dose activity, negative = inhibition, hits mostly inhibitors; AID 2546; actives 3.5% (n = 310,000);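 further: Gal4-VP16 expression switched on by copper sulfate through the metallothionein promoter; potency means the concentration at half of the fitted maximal effect; on the % scale 0 is the no-effect control and ±100 the full control effect; nearly all actives have a fitted effect of over 50% in size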
uPA surface inh – blocks generation of uPA at the cell surface | actives 0.31% (n = 330,000) | Potency, µM (titrated, usually from 38.3 µM), inactives show at the highest dose activity change, negative = inhibition, hits mostly inhibitors | cell surface uPA generation assay, qHTS | AID 540303; active means well fitted inhibition curve with a large enough effect; inconclusive means small, poorly fitted or top-dose-only effect; inactive means no such curve, though single readings can be large or run the other way; tested in mouse RAW 264.7 cells; further: potency means the concentration at half of the fitted maximal effect; on the % scale 0 is the no-effect control and ±100 the full control effect; nearly all actives have a fitted effect of over 55% in size
TRPV1 ag – activates the human vanilloid receptor TRPV1. TRPV1-expressing cells, Fluo-8 calcium influx, agonist mode. actives 0.19% (n = 320,000). AID 540275. activation, % at 8.33 µM. Q8NER1; in the data active means activation above about 80%; inconclusive means between about 30% and that limit; further: 0% is about no effect
Target sequence (Q8NER1 whole entry, looked up): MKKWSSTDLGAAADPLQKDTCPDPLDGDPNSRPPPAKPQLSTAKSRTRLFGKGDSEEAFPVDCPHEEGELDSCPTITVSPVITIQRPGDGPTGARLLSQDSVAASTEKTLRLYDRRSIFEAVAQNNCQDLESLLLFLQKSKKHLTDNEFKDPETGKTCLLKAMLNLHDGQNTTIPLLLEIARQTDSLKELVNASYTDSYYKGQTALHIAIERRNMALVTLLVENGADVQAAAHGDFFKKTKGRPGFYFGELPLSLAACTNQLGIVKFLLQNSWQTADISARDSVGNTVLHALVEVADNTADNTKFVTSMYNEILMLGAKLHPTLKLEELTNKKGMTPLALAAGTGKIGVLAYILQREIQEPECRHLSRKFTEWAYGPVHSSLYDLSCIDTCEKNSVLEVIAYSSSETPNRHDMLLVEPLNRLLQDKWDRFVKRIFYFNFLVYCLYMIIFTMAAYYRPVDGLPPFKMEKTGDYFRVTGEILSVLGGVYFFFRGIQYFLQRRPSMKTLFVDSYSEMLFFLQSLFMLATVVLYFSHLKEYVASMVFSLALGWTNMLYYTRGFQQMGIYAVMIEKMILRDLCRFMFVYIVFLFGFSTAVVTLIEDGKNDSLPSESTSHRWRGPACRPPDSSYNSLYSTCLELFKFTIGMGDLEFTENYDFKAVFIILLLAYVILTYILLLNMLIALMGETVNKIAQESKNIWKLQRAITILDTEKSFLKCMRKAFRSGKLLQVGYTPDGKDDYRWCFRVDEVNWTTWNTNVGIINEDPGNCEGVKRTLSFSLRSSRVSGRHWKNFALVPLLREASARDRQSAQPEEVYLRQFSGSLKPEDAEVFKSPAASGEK
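Fluo-8 calcium influx in TRPV1-expressing cells, kinetic read (ex 480/em 520 nm). Compound added and read 3 min for agonist activity, followed by capsaicin at EC20 final and 2 min further read for enhancement.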
RORg inh – inhibitors of mouse ROR gamma transcriptional activity; P51450; Drosophila S2 Gal4-RORgamma UAS-luciferase reporter, 20 h; Potency, µM (doses to about 53.6 µM), for inactives: top-dose activity change, negative = inhibition, hits mostly inhibitors; actives 5.4% (n = 310,000); AID 2551; further: potency means the concentration at half of the fitted maximal effect; on the % scale 0 is the no-effect control and ±100 the full control effect; nearly all actives have a fitted effect of over 60% in size
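Stably transfected Drosophila Schneider cells are the test system, with ROR gamma fused to Gal4 and luciferase under UAS control; luminescence is read after 20 hr of 700 uM copper sulfate induction at ambient temperature.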
TRPV1 potentiator – enhances activation of the human vanilloid receptor TRPV1; potentiation, % at 8.33 µM; TRPV1-expressing cells, Fluo-8 calcium influx, capsaicin EC20 potentiation; actives 0.02% (n = 320,000); AID 540277; in the data active means potentiation above about 80%; inconclusive means between about 30% and that limit; further: 0% is about no effect
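Fluo-8 calcium influx in TRPV1-expressing cells, kinetic read (ex 480/em 520 nm). Compound added and read 3 min for agonist activity, followed by capsaicin at EC20 final and 2 min further read for enhancement.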
The depositor's hits bear a star; i = inactive; u = inconclusive; x = no result shown; [ ] = remark or other dose. Unless noted, the call rests on the fitted dose curve; in most records, active means well fitted curve in the direction sought with a large enough effect; inconclusive means small, poorly fitted or top-dose-only effect, or another doubt; inactive means no such curve, though single readings can be large; an effect the other way counts as inactive or inconclusive.

SMILES	Gal4-VP16 FLuc	uPA surface inh	TRPV1 ag	RORg inh	TRPV1 potentiator
Cc1noc(C)c1C(=O)N1CCC2(CC1)CN(c1cccc(-c3ccccc3)c1)C2	-13.7%	x	x	28.9%	x
O=C(NC(=S)NCc1ccco1)c1cccc(Cl)c1	8.91µM*	x	12.1	6.31µM*	-9.4
Cc1cc2c(c(=O)n1Cc1ccccc1)C1O[C@](c3ccsc3)(Cc3cc(C#N)ccc31)O2	1.1%[10 µM]	x	i	-20.4%[10 µM]	i
CC1C(=O)OC2CC34C5CC(C(C)(C)C)C36C(OC(=O)C6O)OC4(C(=O)O5)C21O (stereo unspecified)	-9.9%	x	x	-0.7%	x
CO[C@@H]1COC(=O)CC=C[C@@H](C)[C@@H]2C=C[C@@H](O)[C@@H](COC(=O)C/C=C\[C@H]1C)O2	-3.0%[10 µM]	x	x	30.2%[10 µM]	x
O=C(CN1C(=O)COc2ccccc21)N1CCc2ccccc2C1	0.8%	0.0%	0.8	-30.2%	15.5
CCC(=O)c1ccc(OCC(O)Cn2c(C)nc3ccccc32)cc1 (stereo unspecified)	7.94µM*	-10.2%	1.4	u	-4.8
CCn1c(-c2csc(-c3ccccc3)n2)n[nH]c1=S	6.31µM*	0.4%	3.5	2.51µM*	1.1
Cc1cccc(NC(=S)N2CCN(Cc3ccc4c(c3)OCO4)CC2)c1C	-3.7%[0.365 µM]	-4.3%	13.4	-109.1%	-0.2
CC(C)Oc1ccc(C(=O)NCCCNC(=O)c2cccnc2)cc1	-3.1%	-3.2%	3.5	11.6%	-3.1
Cc1ccc(C(=O)NC(=S)NCc2ccccc2)cc1	12.6µM*	-5.6%	u	10µM*	-4.4
CC1(C)C(=O)CC[C@@]2(C)[C@H]1CC[C@@]1(C)CC3=C(CC[C@@H]12)[C@@]1(C)CCC(=O)C(C)(C)[C@@H]1CC3	x	x	-0.4	x	u
COc1ccc(-c2nnc(-c3ccccc3O)o2)cc1	12.6µM*	7.0%	21.9	u	8.6
CC(=O)/C(N=Nc1ccc2c(c1)OCCO2)=C(\C)O	-22.5%	u	26.7	16.5%	-11.0
CCOC(=O)N1CCN(C(=S)NC(=O)/C=C/c2ccc(C)cc2)CC1	5.62µM*	5.3%	6.6	5.01µM*	-10.7
Cc1nc(NC2CCCCC2)c2nc(-c3ccccc3)n(CC3CCN(C)CC3)c2n1	-14.3%	x	x	-4.1%	x
COc1ccc(CCNC(=S)Nc2cccc(C)c2C)cc1	7.94µM*	4.1%	13.0	3.98µM*	-12.3
CN(C)CCCN1C(=O)c2cccc3c(Br)ccc(c23)C1=O	2.0%[10 µM]	7.94µM*	2.4	-24.8%	u
CCOc1ccc2nc(SC3CC(=O)N(c4ccc(OC)cc4OC)C3=O)sc2c1 (stereo unspecified)	u	u	2.3	7.08µM*	2.6
NS(=O)(=O)c1ccc(Sc2ccccn2)c([N+](=O)[O-])c1	10.8%	0.8%	-3.7	1.7%	-5.3
C[C@H](NC(=O)[C@@H](N)Cc1ccc(O)cc1)C(=O)NCC(=O)N[C@H]1CSSC[C@@H](C(=O)O)NC(=O)[C@H](CO)NC(=O)[C@H]([C@@H](C)O)NC(=O)[C@H](Cc2ccccc2)NC(=O)[C@H]([C@@H](C)O)NC(=O)[C@H](CCCCN)NC(=O)[C@H](Cc2c[nH]c3ccccc23)NC(=O)[C@H](Cc2ccccc2)NC(=O)[C@H](Cc2ccccc2)NC(=O)[C@H](CC(N)=O)NC(=O)[C@H](CCCCN)NC1=O	-6.2%	x	x	2.4%	x
Cc1nc2ccccc2n1CC(O)COc1ccccc1Cl (stereo unspecified)	17.8µM*	-15.5%	19.6	u	-15.7
CCOc1ccccc1CN1CCNC(=O)C1CC(=O)NC1CCCCC1 (stereo unspecified)	0.7%	0.3%	1.4	-8.5%	29.5
O=C(N/N=C/c1cccn1-c1ccc([N+](=O)[O-])cc1)c1cccnc1	10µM*	11.0%	-1.4	u	-30.4
O=C1C(Cl)=C(Nc2ccc3cn[nH]c3c2)C(=O)c2ccccc21	u	-14.0%	19.0	7.08µM*	-28.6
SMILES	Gal4-VP16 FLuc	uPA surface inh	TRPV1 ag	RORg inh	TRPV1 potentiator
COc1ccc(/C=N/NC(=O)c2c(C)nc3ccc(Br)cn23)cc1OC	-18.8%	-3.6%	7.6	4.8%	2.5
COc1ccc(-c2ccccc2C2NC(C(=O)O)CCC2C)cc1 (stereo unspecified)	-0.9%[10 µM]	x	x	-0.7%[10 µM]	x
C=C(CC1([C@@H](NP(=O)(c2ccccc2)c2ccccc2)[C@H]2C[C@@H]2CCCC)CC1)c1cccc(OC)c1	u	x	x	-10.3%	x
COc1cc(CNC(=O)C2CC2)ccc1OCc1ccccc1	-5.7%	3.2%	19.6	31.6µM*	1.9
NC(=S)NNc1c(F)c(F)c(F)c(F)c1F	u	-1.9%	2.9	12.6µM*	10.7
CC(CCc1ccccc1)NC(=O)COC(=O)c1ccc(S(C)(=O)=O)c([N+](=O)[O-])c1 (stereo unspecified)	u	-15.9%	4.4	10µM*	-5.2
COC(=O)c1sccc1NC(=S)Nc1ccccc1	u	-0.7%	0.7	15.8µM*	-0.2
C=CCN(CC=C)S(=O)(=O)c1ccc(NC(=O)COc2ccccc2OC)cc1	0.5%	2.3%	1.9	u	-2.0
COc1ccc(CC(=O)NNC2=Nc3cccc4cccc2c34)cc1OC	-20.7%	7.1%	u	u	-27.7
CCOC(=O)c1c(-c2ccc(C)cc2)csc1NC(=S)NC(=O)c1ccccc1	2.82µM*	2.8%	0.0	3.16µM*	24.3
O=C(CCn1cnnn1)N1CCCC(Nc2ccc(F)cc2)C1 (stereo unspecified)	9.5%	-3.0%	1.1	u	12.3
FC(F)(F)c1cnc(-c2cnc(-c3ccccn3)nc2)c(Cl)c1	-10.8%	-4.3%	7.7	5.62µM*	-10.2
COCCCN=C1NN=C(c2cc(C)n(-c3ccccc3F)c2C)CS1	-27.8%	6.31µM*	-9.5	-1.7%	22.2
CC1=C/C(=N\OS(=O)(=O)c2ccccc2)C(C)=CC1=O	2.51µM*	-13.6%	-1.3	1.12µM*	17.0
CC1=C/C(=N\OS(=O)(=O)c2ccccc2)C(C(C)C)=CC1=O	0.794µM*	-10.8%	-2.0	2.82µM*	26.1
O=C(/C=C/c1cccs1)c1ccc(N2CCOCC2)cc1	14.1µM*	u	23.0	7.94µM*	-16.3
CC1CCCCN1S(=O)(=O)c1ccc(C(=O)Nc2nnc(-c3ccncc3)o2)cc1 (stereo unspecified)	7.5%	0.5%	-8.1	5.8%	u
O=[N+]([O-])c1ccc(/C=C/c2ccc3cccc([N+](=O)[O-])c3n2)cc1	-27.1%	-0.3%	-7.5	u	u
CN(C)C1=NC[C@H](Cc2ccccc2)N1CCCC1CCCC1	x	3.98µM*	4.2	x	u
CC(C)(C)S(=O)(=O)c1cnc2c(-c3ccc(F)cc3)cnn2c1N	-3.8%	2.6%	-5.2	4.47µM*	2.5
COc1ccc(/C=N/n2c(C3CCCCC3)n[nH]c2=S)c(OC)c1	7.08µM*	1.6%	25.7	3.55µM*	-17.7
Cc1nn(-c2ccccc2)nc1C(=O)NN	4.7%	6.5%	6.1	-21.5%	u
CCCCOc1ccccc1C(=O)NNC(=S)NC(=O)c1ccccc1[N+](=O)[O-]	u	-8.1%	3.5	14.1µM*	4.4
Cc1ccc(NC(=S)NC2CCN(Cc3ccccc3)CC2)cc1C	u	-7.7%	1.7	11.2µM*	2.2
C=C(C)CNC(=S)NNC(=O)c1ccncc1	-7.1%	-0.2%	-1.1	u	-1.2
COc1ccc(N2CCN(Cc3nc4ccccc4n3C)CC2)cc1	2.3%	-1.2%	-1.7	12.6µM*	-14.7
CCOC(=O)C(CC)/C(C)=N\NC(=O)c1ccccc1O (stereo unspecified)	12.6µM*	-4.3%	11.2	10µM*	8.9
COc1ccc(C(=O)Nc2ccccc2C(=O)N/N=C/c2ccccn2)cc1OC	3.16µM*	-18.3%	7.4	1.26µM*	-21.3
